Among all 5,500 compounds or so, about 2,000 (36%) were called active. Not shown: some 18% with an inconclusive outcome. No stated cut-off is given here; in the data, active means normalized growth mostly below about 0.91 (no sharp cut-off); inconclusive means no clear call, values can overlap the other calls; inactive means mostly above about 0.92. Some of the results follow.
Experiment: chemical genetic growth profiling, strain panel (AID 1159580);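 further: tested at 20 µM; growth read once vehicle control cultures reached saturation at 30 °C; 1 = growth at the plate median or of vehicle wells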
Settings: growth OD

Measured: normalized growth

Cc1[nH]c2ccccc2c1CN(C)C
inactive: S. cerevisiae deletion strains, locus YJR075W, strain HOC1, stronger effect = lower value 1.03 | S. cerevisiae deletion strains, locus YKL009W, strain mrt4, stronger effect = lower value 0.974 | S. cerevisiae deletion strains, locus YKL068W, stronger effect = lower value 1.01 | S. cerevisiae deletion strains, locus YKL085W, strain MDH1 (second series), stronger effect = lower value 0.997 | S. cerevisiae deletion strains, locus YKL085W, strain MDH1, stronger effect = lower value 0.997 | S. cerevisiae deletion strains, locus YKL160W, strain elf1, stronger effect = lower value 1.01 | S. cerevisiae deletion strains, locus YKL190W, strain CNB1, stronger effect = lower value 1.02 | S. cerevisiae deletion strains, locus YKR001C, strain vps1, stronger effect = lower value 1.01 | S. cerevisiae deletion strains, locus YKR026C, strain gcn3, stronger effect = lower value 1.02 | S. cerevisiae deletion strains, locus YKR091W, strain srl3, stronger effect = lower value 1.01 | S. cerevisiae deletion strains, locus YLL001W, strain dnm1, stronger effect = lower value 1.01 | S. cerevisiae deletion strains, locus YLL026W, stronger effect = lower value 1.02 | S. cerevisiae deletion strains, locus YLL041C, strain sdh2, stronger effect = lower value 1.01 | S. cerevisiae deletion strains, locus YLR027C, strain aat2, stronger effect = lower value 1.01 | S. cerevisiae deletion strains, locus YLR039C, strain RIC1, stronger effect = lower value 1.1 | S. cerevisiae deletion strains, locus YLR058C, strain SHM2, stronger effect = lower value 1.03 | S. cerevisiae deletion strains, locus YLR102C, strain apc9, stronger effect = lower value 1 | S. cerevisiae deletion strains, locus YLR113W, strain HOG1, stronger effect = lower value 1 | S. cerevisiae deletion strains, locus YLR221C, strain rsa3, stronger effect = lower value 1.01 | S. cerevisiae deletion strains, locus YLR258W, strain gsy2, stronger effect = lower value 1 | S. cerevisiae deletion strains, locus YLR262C, strain YPT6 (second series), stronger effect = lower value 1.01 | S. cerevisiae deletion strains, locus YLR262C, strain YPT6, stronger effect = lower value 1.05 | S. cerevisiae deletion strains, locus YLR268W, strain sec22, stronger effect = lower value 0.979 | S. cerevisiae deletion strains, locus YLR320W, strain mms22, stronger effect = lower value 1.04 | S. cerevisiae deletion strains, locus YLR330W, strain CHS5, stronger effect = lower value 1 | S. cerevisiae deletion strains, locus YLR342W, strain FKS1 (second series), stronger effect = lower value 1.02 | S. cerevisiae deletion strains, locus YLR342W, strain FKS1, stronger effect = lower value 1.01 | S. cerevisiae deletion strains, locus YLR357W, strain rsc2, stronger effect = lower value 1 | S. cerevisiae deletion strains, locus YLR370C, strain arc18, stronger effect = lower value 1.03 | S. cerevisiae deletion strains, locus YLR371W, strain rom2, stronger effect = lower value 1.01 | S. cerevisiae deletion strains, locus YLR384C, strain iki3, stronger effect = lower value 1.03 | S. cerevisiae deletion strains, locus YLR418C, strain cdc73, stronger effect = lower value 0.983 | S. cerevisiae deletion strains, locus YML016C, strain PPZ1, stronger effect = lower value 0.996 | S. cerevisiae deletion strains, locus YML032C, strain rad52, stronger effect = lower value 0.981 | S. cerevisiae deletion strains, locus YML120C, strain ndi1, stronger effect = lower value 1.01 | S. cerevisiae deletion strains, locus YML124C, strain tub3, stronger effect = lower value 0.991 | S. cerevisiae deletion strains, locus YMR058W, strain fet3, stronger effect = lower value 1.02 | S. cerevisiae deletion strains, locus YMR078C, strain ctf18, stronger effect = lower value 0.991 | S. cerevisiae deletion strains, locus YMR125W, strain sto1, stronger effect = lower value 1.01 | S. cerevisiae deletion strains, locus YMR129W, stronger effect = lower value 1.02 | S. cerevisiae deletion strains, locus YMR205C, strain PFK2, stronger effect = lower value 1.06 | S. cerevisiae deletion strains, locus YMR223W, strain ubp8, stronger effect = lower value 0.977 | S. cerevisiae deletion strains, locus YMR231W, strain pep5, stronger effect = lower value 1.02 | S. cerevisiae deletion strains, locus YMR263W, strain SAP30, stronger effect = lower value 1.02 | S. cerevisiae deletion strains, locus YMR307W, strain GAS1, stronger effect = lower value 1.15 | S. cerevisiae deletion strains, locus YNL067W, strain RPL9B, stronger effect = lower value 1.02 | S. cerevisiae deletion strains, locus YNL071W, strain lat1, stronger effect = lower value 1.01 | S. cerevisiae deletion strains, locus YNL128W, strain TEP1, stronger effect = lower value 1 | S. cerevisiae deletion strains, locus YNL183C, strain NPR1, stronger effect = lower value 0.94 | S. cerevisiae deletion strains, locus YNL209W, strain ssb2, stronger effect = lower value 1.04 | S. cerevisiae deletion strains, locus YNL233W, strain BNI4, stronger effect = lower value 1.05 | S. cerevisiae deletion strains, locus YNL248C, strain rpa49, stronger effect = lower value 1.02 | S. cerevisiae deletion strains, locus YNL250W, strain rad50, stronger effect = lower value 0.98 | S. cerevisiae deletion strains, locus YNL271C, strain bni1, stronger effect = lower value 0.995 | S. cerevisiae deletion strains, locus YNL298W, strain CLA4, stronger effect = lower value 0.985 | S. cerevisiae deletion strains, locus YNL307C, strain MCK1, stronger effect = lower value 1 | S. cerevisiae deletion strains, locus YNL322C, strain KRE1 (second series), stronger effect = lower value 1.02 | S. cerevisiae deletion strains, locus YNR049C, strain mso1, stronger effect = lower value 1.03 | S. cerevisiae deletion strains, locus YNR052C, strain pop2, stronger effect = lower value 0.994 | S. cerevisiae deletion strains, locus YOL012C, strain htz1 1.39 | S. cerevisiae deletion strains, locus YOL147C, strain pex11, stronger effect = lower value 0.993 | S. cerevisiae deletion strains, locus YOR001W, strain rrp6, stronger effect = lower value 1.02 | S. cerevisiae deletion strains, locus YOR061W, strain CKA2, stronger effect = lower value 1.02 | S. cerevisiae deletion strains, locus YOR069W, strain VPS5, stronger effect = lower value 0.995 | S. cerevisiae deletion strains, locus YOR070C, strain gyp1, stronger effect = lower value 1.02 | S. cerevisiae deletion strains, locus YOR080W, strain dia2, stronger effect = lower value 1.03 | S. cerevisiae deletion strains, locus YOR083W, strain WHI5, stronger effect = lower value 1.01 | S. cerevisiae deletion strains, locus YOR106W, strain vam3, stronger effect = lower value 1.04 | S. cerevisiae deletion strains, locus YOR136W, strain idh2, stronger effect = lower value 0.975 | S. cerevisiae deletion strains, locus YOR144C, strain elg1, stronger effect = lower value 0.999 | S. cerevisiae deletion strains, locus YOR184W, strain ser1, stronger effect = lower value 1.02 | S. cerevisiae deletion strains, locus YOR231W, strain MKK1, stronger effect = lower value 0.987 | S. cerevisiae deletion strains, locus YOR265W, strain rbl2, stronger effect = lower value 1.02 | S. cerevisiae deletion strains, locus YOR270C, strain vph1, stronger effect = lower value 1.07 | S. cerevisiae deletion strains, locus YOR290C, strain snf2, stronger effect = lower value 1.01 | S. cerevisiae deletion strains, locus YOR316C, strain cot1, stronger effect = lower value 0.992 | S. cerevisiae deletion strains, locus YPL051W, strain arl3, stronger effect = lower value 1.03 | S. cerevisiae deletion strains, locus YPL055C, strain LGE1, stronger effect = lower value 1.06 | S. cerevisiae deletion strains, locus YPL078C, strain atp4, stronger effect = lower value 1 | S. cerevisiae deletion strains, locus YPL106C, strain sse1, stronger effect = lower value 1.04 | S. cerevisiae deletion strains, locus YPL240C, strain hsp82, stronger effect = lower value 1.01 | S. cerevisiae deletion strains, locus YPL256C, strain CLN2, stronger effect = lower value 0.991 | S. cerevisiae deletion strains, locus YPR119W, strain clb2, stronger effect = lower value 0.992 | S. cerevisiae deletion strains, locus YPR141C, strain kar3, stronger effect = lower value 1 | S. cerevisiae deletion strains, locus YPR163C, strain tif3, stronger effect = lower value 0.996 | S. cerevisiae deletion strains, locus YPR167C, strain met16, stronger effect = lower value 0.988 | S. cerevisiae deletion strains, strain wtn01, stronger effect = lower value 0.966 | S. cerevisiae strains, strain wild type, stronger effect = lower value 1.03

Reference: PubChem BioAssay AID1159580 (chemical genetic matrix, 2015)
